Data: PubChem BioAssay AID504321 (NMMLSC, 2011)
Activity calls are given as the source filed them.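 How the source made its calls: active means GFP response vs DMSO above 150% with enough events counted; inconclusive means fewer than 70 events counted for a yeast strain; inactive means the rest.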

assay: MEP2-GFP expression modulation in yeast, confirmation, flow cytometry, third cherry pick, S. cerevisiae (AID 504321);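 further: median per-cell GFP fluorescence by flow cytometry across all yeast cells; ratio of sample to DMSO median GFP so 100% equals the DMSO level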; conditions: S. cerevisiae MEP2-GFP strain, 3 h, at 10 µM, hits give high values

GFP response vs DMSO, inactive:
Brc1ccc2ncnc(NCc3ccccc3)c2c1 105%
OCCNc1ncnc2ccc(Br)cc12 101%
COc1ccc(NC(=O)O/N=C2/CCCc3ccc(OC)cc32)cc1 112%
Cc1nc2c(O)cccc2cc1CO 103%
O=C(N/N=C/c1ccccc1F)c1cccc2ccccc12 108%
O=C(O)c1ccc(C=NNC(=O)c2cccc3ccccc23)cc1 103%
Cn1c(NCCCO)nc2c(c1=O)C1(CCCCC1)Cc1ccccc1-2 112%
CC(=O)Nn1cnc2c(c1=O)C1(CCCC1)Cc1ccccc1-2 105%
O=C(Nc1ccccc1)ON=C1c2ccccc2-c2ccccc21 99%
COc1cccc(N/C=C/C(=O)c2ccc(C)cc2)c1 112%
CC(=O)Nc1ccc(-c2nc3ccccc3o2)cc1 110%
CC(=O)NC(C)c1cc(Cl)c2cccnc2c1O (centres undefined) 99%
COc1cccc(N/C=C/C(=O)c2ccc(Cl)cc2)c1 114%
COc1ccc(OC)c(Nc2nc(NCCC(C)C)nc(N)c2[N+](=O)[O-])c1 108%
CC(=O)NCCOc1cccc2cccnc12 110%
Cc1ccc2nc(-c3ccc(NC(=O)c4cccnc4)cc3)oc2c1 114%
Cc1cccc(Nc2cc(=O)[nH]c(=O)[nH]2)c1 108%
Cc1ccc(Nc2cc(=O)[nH]c(=O)[nH]2)cc1Cl 101%
COc1ccccc1-c1cc(C(F)(F)F)nc(S(=O)(=O)CCCC(=O)O)n1 110%
